PubChem BioAssay (Tox21)
Results filed as inconclusive are left out. The source made the active and inactive calls. The call rests on the fitted dose curve; in most records, active means well fitted curve in the direction sought with a large enough effect in the repeat runs; inconclusive means weak or mixed curves; inactive means no such curve, though single readings can be large; an effect the other way counts as inactive or inconclusive.

Tests used:
[1] = A CellTox Green Cytotoxicity Assay to monitor cytotoxicity in HEK293 cells - 40 hour (AID 1224871); details: CellTox Green fluorescence; series mostly up to 76.8 µM; further: nearly all actives have a fitted effect of over 45% in size; further: potency means the concentration at half of the fitted maximal effect
How it was run: (§1)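 Homogeneous no-lysis format: HEK293 cell suspension mixed with CellTox Green reagent, seeded, incubated 5 h at 37 C/5% CO2, then dosed by pintool with compound in DMSO.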

[2] = qHTS RealTime-Glo MT Cell Viability Assay in HEK293 cells - 16 hour (AID 1224872); details: RealTime-Glo luminescence; series mostly up to 76.8 µM; further: nearly all actives have a fitted effect of over 50% in size; further: potency means the concentration at half of the fitted maximal effect
How it was run: (§2)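 Assay medium contained NanoLuc luciferase plus cell-permeant prosubstrate, added with HEK293 cells at 600 cells/well. After 5 h at 37 C/5% CO2 compounds were added; plates stayed at 37 C for 40 h with serial luminescence reads.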

[3] = qHTS RealTime-Glo MT Cell Viability Assay in HepG2 cells - 8 hour (AID 1224873); details: RealTime-Glo luminescence; series mostly up to 76.8 µM; further: nearly all actives have a fitted effect of over 55% in size
How it was run: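 HepG2 cells (600/well) mixed with RealTime-Glo MT reagent, settled 5 h at 37 C/5% CO2 before compound addition. Nonlytic NanoLuc luminescence from viable-cell prosubstrate reduction read repeatedly during 40 h treatment at 37 C.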

[4] = qHTS RealTime-Glo MT Cell Viability Assay in HEK293 cells - 40 hour (AID 1224874); details: RealTime-Glo luminescence; max response: hits give low values; further: nearly all actives have a fitted effect of over 50% in size; further: potency means the concentration at half of the fitted maximal effect
How it was run: (§3)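 Measured as luminescence from the same continuously cultured HEK293 wells at successive time points (0, 8, 16, 24, 32, 40 h) after compound addition. Reagent present from seeding; dosing at 5 h; incubation 37 C.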

[5] = A CellTox Green Cytotoxicity Assay to monitor cytotoxicity in HEK293 cells - 24 hour (AID 1224875); details: CellTox Green fluorescence; series mostly up to 76.8 µM; further: nearly all actives have a fitted effect of over 45% in size; further: potency means the concentration at half of the fitted maximal effect
How it was run: as §1

[6] = A CellTox Green Cytotoxicity Assay to monitor cytotoxicity in HepG2 cells - 16 hour (AID 1224876); details: CellTox Green fluorescence; series mostly up to 76.8 µM; further: nearly all actives have a fitted effect of over 45% in size
How it was run: (§4)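 Fluorescent DNA-binding dye, 600 HepG2 cells/well, 5 h preincubation then compound in DMSO; same plates read at 0–40 h, 37 C.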

[7] = qHTS RealTime-Glo MT Cell Viability Assay in HepG2 cells - 32 hour (AID 1224877); details: RealTime-Glo luminescence; series mostly up to 76.8 µM; further: nearly all actives have a fitted effect of over 55% in size
How it was run: (§5)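 qHTS, HepG2, 600 cells/well, RealTime-Glo (NanoLuc + prosubstrate) added with cells; 5 h preincubation; DMSO compound addition; 37 C; luminescence at 0/8/16/24/32/40 h.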

[8] = A CellTox Green Cytotoxicity Assay to monitor cytotoxicity in HepG2 cells - 24 hour (AID 1224878); details: CellTox Green fluorescence; series mostly up to 76.8 µM; further: nearly all actives have a fitted effect of over 45% in size; further: potency means the concentration at half of the fitted maximal effect
How it was run: as §4

[9] = A CellTox Green Cytotoxicity Assay to monitor cytotoxicity in HepG2 cells - 40 hour (AID 1224879); details: CellTox Green fluorescence; series mostly up to 76.8 µM; further: nearly all actives have a fitted effect of over 40% in size
How it was run: as §4

[10] = qHTS RealTime-Glo MT Cell Viability Assay in HEK293 cells - 0 hour (AID 1224880); details: RealTime-Glo luminescence; series mostly up to 76.8 µM
How it was run: as §3

[11] = A CellTox Green Cytotoxicity Assay to monitor cytotoxicity in HEK293 cells - 32 hour (AID 1224881); details: CellTox Green fluorescence; series mostly up to 76.8 µM; further: nearly all actives have a fitted effect of over 40% in size; further: potency means the concentration at half of the fitted maximal effect
How it was run: as §1

[12] = A CellTox Green Cytotoxicity Assay to monitor cytotoxicity in HepG2 cells - 0 hour (AID 1224882); details: CellTox Green fluorescence; series mostly up to 76.8 µM; further: nearly all actives have a fitted effect of over 35% in size
How it was run: as §4

[13] = A CellTox Green Cytotoxicity Assay to monitor cytotoxicity in HEK293 cells - 8 hour (AID 1224884); details: CellTox Green fluorescence; series mostly up to 76.8 µM; further: nearly all actives have a fitted effect of over 35% in size
How it was run: as §1

[14] = qHTS RealTime-Glo MT Cell Viability Assay in HepG2 cells - 16 hour (AID 1224885); details: RealTime-Glo luminescence; series mostly up to 76.8 µM; further: nearly all actives have a fitted effect of over 50% in size
How it was run: as §5

[15] = qHTS RealTime-Glo MT Cell Viability Assay in HEK293 cells - 24 hour (AID 1224886); details: RealTime-Glo luminescence; series mostly up to 76.8 µM; further: nearly all actives have a fitted effect of over 50% in size; further: potency means the concentration at half of the fitted maximal effect
How it was run: as §2

[16] = qHTS RealTime-Glo MT Cell Viability Assay in HEK293 cells - 8 hour (AID 1224887); details: RealTime-Glo luminescence; series mostly up to 76.8 µM; further: nearly all actives have a fitted effect of over 50% in size; further: potency means the concentration at half of the fitted maximal effect
How it was run: as §3

[17] = A CellTox Green Cytotoxicity Assay to monitor cytotoxicity in HEK293 cells - 16 hour (AID 1224888); details: CellTox Green fluorescence; series mostly up to 76.8 µM; further: nearly all actives have a fitted effect of over 35% in size; further: potency means the concentration at half of the fitted maximal effect
How it was run: as §1

[18] = qHTS RealTime-Glo MT Cell Viability Assay in HepG2 cells - 0 hour (AID 1224889); details: RealTime-Glo luminescence; series mostly up to 76.8 µM; further: nearly all actives have a fitted effect of over 50% in size
How it was run: as §5

[19] = A CellTox Green Cytotoxicity Assay to monitor cytotoxicity in HepG2 cells - 8 hour (AID 1224890); details: CellTox Green fluorescence; series mostly up to 76.8 µM; further: nearly all actives have a fitted effect of over 45% in size
How it was run: as §4

[20] = A CellTox Green Cytotoxicity Assay to monitor cytotoxicity in HepG2 cells - 32 hour (AID 1224883); details: CellTox Green fluorescence; series mostly up to 76.8 µM; further: nearly all actives have a fitted effect of over 50% in size
How it was run: as §4
On the % scale 0 is the no-effect control and ±100 the full control effect.

COc1cc(C[C@@H](C)N)c(OC)cc1C
inactive: Potency [1] | Potency [2] | Potency [3] | max response [4] -9.2% | Potency [5] | Potency [6] | Potency [7] | Potency [8] | Potency [9] | outcome [10] | Potency [11] | outcome [12] | Potency [13] | Potency [14] | Potency [15] | Potency [16] | Potency [17] | Potency [18] | Potency [19]

CCCCOP(=O)(O)OCCCC
inactive: Potency [1] | Potency [2] | Potency [3] | max response [4] 0.827% | Potency [6] | Potency [7] | Potency [8] | Potency [9] | outcome [10] | Potency [11] | outcome [12] | Potency [20] | Potency [13] | Potency [14] | Potency [15] | Potency [16] | Potency [17] | Potency [18] | Potency [19]

CC(C)CC(N(C)C)C1(c2ccc(Cl)cc2)CCC1 (configuration not stated)
active: Potency [1] 23.9 µM | Potency [5] 23.9 µM | Potency [11] 23.9 µM | Potency [17] 21.3 µM
inactive: Potency [2] | Potency [3] | max response [4] -6.91% | Potency [7] | outcome [10] | outcome [12] | Potency [14] | Potency [15] | Potency [18] | Potency [19]

COc1cccc(C(=O)NN(C(=O)c2cc(C)cc(C)c2)C(C)(C)C)c1C
inactive: Potency [1] | Potency [2] | Potency [3] | max response [4] -10% | Potency [5] | Potency [6] | Potency [9] | outcome [10] | Potency [11] | outcome [12] | Potency [13] | Potency [14] | Potency [15] | Potency [16] | Potency [17] | Potency [18] | Potency [19]
active: Potency [8] 0.616 µM

CN1CCC(N(Cc2ccccc2)c2ccccc2)CC1
inactive: Potency [1] | Potency [2] | Potency [3] | max response [4] 0.452% | Potency [5] | Potency [6] | Potency [7] | Potency [8] | outcome [10] | Potency [11] | outcome [12] | Potency [20] | Potency [13] | Potency [14] | Potency [15] | Potency [17] | Potency [18] | Potency [19]

Cc1cnc[nH]1
inactive: Potency [1] | Potency [2] | Potency [3] | max response [4] -2.47% | Potency [6] | Potency [7] | Potency [8] | Potency [9] | outcome [10] | Potency [11] | outcome [12] | Potency [20] | Potency [13] | Potency [14] | Potency [15] | Potency [16] | Potency [17] | Potency [18] | Potency [19]

O=C1OC(CCN2CCCCC2)OC1(c1ccccc1)c1ccccc1 (configuration not stated)
inactive: Potency [1] | Potency [2] | Potency [3] | max response [4] 5.83% | Potency [5] | Potency [6] | Potency [7] | Potency [8] | outcome [10] | Potency [11] | outcome [12] | Potency [20] | Potency [13] | Potency [14] | Potency [15] | Potency [16] | Potency [17] | Potency [18] | Potency [19]

C#CCN1C(=O)COc2cc(F)c(N3C(=O)C4=C(CCCC4)C3=O)cc21
inactive: Potency [1] | Potency [2] | Potency [3] | max response [4] 2.01% | Potency [6] | Potency [7] | Potency [8] | Potency [9] | outcome [10] | Potency [11] | outcome [12] | Potency [20] | Potency [13] | Potency [14] | Potency [15] | Potency [16] | Potency [17] | Potency [18] | Potency [19]

COC(=O)C1=CCCN(C)C1
inactive: Potency [1] | Potency [2] | Potency [3] | max response [4] 3.81% | Potency [5] | Potency [7] | Potency [8] | Potency [9] | outcome [10] | Potency [11] | outcome [12] | Potency [13] | Potency [14] | Potency [15] | Potency [17] | Potency [18] | Potency [19]

N#CC(Cl)(Cl)Cl
inactive: Potency [1] | Potency [2] | Potency [3] | max response [4] 3.49% | Potency [6] | Potency [7] | Potency [8] | Potency [9] | outcome [10] | Potency [11] | outcome [12] | Potency [20] | Potency [13] | Potency [14] | Potency [15] | Potency [16] | Potency [17] | Potency [18] | Potency [19]

N#Cc1c(Cl)cccc1Cl
inactive: Potency [1] | Potency [2] | Potency [3] | max response [4] 18.9% | Potency [5] | Potency [6] | Potency [7] | Potency [8] | Potency [9] | outcome [10] | Potency [11] | outcome [12] | Potency [13] | Potency [14] | Potency [15] | Potency [17] | Potency [18] | Potency [19]

COc1cccc2c1cc([N+](=O)[O-])c1c(C(=O)O)cc3c(c12)OCO3
active: Potency [2] 12.3 µM | Potency [4] 2.19 µM | Potency [8] 21.9 µM | Potency [15] 3.09 µM
inactive: Potency [1] | Potency [3] | Potency [5] | Potency [6] | Potency [11] | outcome [12] | Potency [13] | Potency [16] | Potency [17] | Potency [19]

C[C@H]1CCC[C@H](O)CCCCCc2cc(O)cc(O)c2C(=O)O1
inactive: Potency [1] | Potency [3] | Potency [5] | Potency [6] | Potency [7] | Potency [8] | outcome [10] | Potency [11] | outcome [12] | Potency [13] | Potency [14] | Potency [17] | Potency [18] | Potency [19]
active: Potency [2] 34.9 µM | Potency [4] 24.7 µM | Potency [15] 34.9 µM | Potency [16] 27.7 µM

CNCC(=O)c1ccc(O)c(O)c1
inactive: Potency [1] | Potency [2] | Potency [3] | max response [4] 2.09% | Potency [6] | Potency [7] | Potency [8] | Potency [9] | outcome [10] | Potency [11] | outcome [12] | Potency [20] | Potency [13] | Potency [14] | Potency [15] | Potency [16] | Potency [17] | Potency [18] | Potency [19]

CCOP(=S)(OCC)Oc1ncn(-c2ccccc2)n1
inactive: Potency [1] | Potency [2] | Potency [3] | Potency [5] | Potency [6] | Potency [7] | Potency [8] | Potency [9] | outcome [10] | Potency [11] | outcome [12] | Potency [20] | Potency [14] | Potency [15] | Potency [16] | Potency [17] | Potency [19]
